# Measured values reported in PubChem BioAssay.
# Active and inactive are the calls of the source. Unless noted, no rule for the calls is given here.
# How the values were obtained:
# [1] = anti-His antibody binders, primary screen, artefact control for SMM control protein annotation, biochemical, small-molecule microarray, 635 nm fluorescence (AID 1128); settings: anti-His Alexa647 antibody binding, higher = more signal;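 also: score merges feature fluorescence with signal-to-noise for each printed compound spot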
# [2] = tested on: Human papillomavirus type 1a E7 protein (residues 1-88); experiment: HPV1a E7 small-molecule binders, primary screen, biochemical, small-molecule microarray, residues 1-88, 635 nm (AID 1129); settings: small-molecule microarray binding, fluorescence 635 nm; higher = more signal
# [3] = biological target: Focal adhesion kinase 1 (Homo sapiens) (UniProt Q05397); experiment: small-molecule microarray binders of FAK, primary screen, biochemical, 635/667 nm fluorescence, BSA, DTT (AID 1130); settings: PTK2 binding, 635 nm fluorescence, higher = more signal;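 also: composite of spot emission at 667 nm and signal to noise over triplicate slides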
# Sequence of Focal adhesion kinase 1 (Homo sapiens) (Q05397 whole entry, looked up): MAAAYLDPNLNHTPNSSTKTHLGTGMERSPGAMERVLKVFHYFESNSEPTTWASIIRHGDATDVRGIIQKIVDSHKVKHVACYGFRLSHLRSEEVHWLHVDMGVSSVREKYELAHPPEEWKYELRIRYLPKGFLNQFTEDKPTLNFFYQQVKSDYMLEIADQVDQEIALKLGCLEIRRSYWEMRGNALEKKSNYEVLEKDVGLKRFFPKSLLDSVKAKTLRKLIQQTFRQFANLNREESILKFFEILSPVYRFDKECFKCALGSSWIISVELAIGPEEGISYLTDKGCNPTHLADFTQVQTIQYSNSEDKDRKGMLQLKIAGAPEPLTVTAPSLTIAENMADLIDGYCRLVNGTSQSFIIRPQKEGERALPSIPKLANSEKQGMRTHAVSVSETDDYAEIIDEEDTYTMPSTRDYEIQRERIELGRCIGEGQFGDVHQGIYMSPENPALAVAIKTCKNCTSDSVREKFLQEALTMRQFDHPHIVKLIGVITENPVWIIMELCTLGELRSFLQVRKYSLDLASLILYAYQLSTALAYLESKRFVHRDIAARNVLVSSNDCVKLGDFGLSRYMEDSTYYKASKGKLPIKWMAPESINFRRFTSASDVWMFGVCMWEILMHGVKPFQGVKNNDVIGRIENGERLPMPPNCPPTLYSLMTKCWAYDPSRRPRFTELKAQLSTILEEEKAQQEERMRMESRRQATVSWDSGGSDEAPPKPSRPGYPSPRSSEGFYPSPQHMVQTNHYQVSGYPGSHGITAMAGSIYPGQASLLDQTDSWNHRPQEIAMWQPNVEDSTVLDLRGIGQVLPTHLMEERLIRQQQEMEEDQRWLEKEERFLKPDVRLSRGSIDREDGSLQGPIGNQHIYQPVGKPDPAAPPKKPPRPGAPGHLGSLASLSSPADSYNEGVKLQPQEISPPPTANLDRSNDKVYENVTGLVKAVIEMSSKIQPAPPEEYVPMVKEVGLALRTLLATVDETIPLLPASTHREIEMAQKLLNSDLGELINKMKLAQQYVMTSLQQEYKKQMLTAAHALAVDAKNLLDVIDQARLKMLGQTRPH
# [4] = tested on: Fibrinogen (Alexa647-labelled); experiment: fibrinogen binders on compound microarrays, profiling panel, artefact control for SMM control-protein annotation, biochemical, small-molecule microarray, 635/667 nm fluorescence (AID 1131); settings: fibrinogen-A647 binding fluorescence, higher = more signal;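 also: z-score merges 667 nm fluorescence with per-spot signal-to-noise over triplicate slides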
# [5] = biological target: Follistatin (Homo sapiens) (UniProt P19883); experiment: follistatin binders on small-molecule microarrays, primary screen, biochemical, small-molecule microarray, 635/667 nm fluorescence (AID 1132); settings: FST binding, 635 nm fluorescence, higher = more signal
# Sequence of Follistatin (Homo sapiens) (P19883 whole entry, looked up): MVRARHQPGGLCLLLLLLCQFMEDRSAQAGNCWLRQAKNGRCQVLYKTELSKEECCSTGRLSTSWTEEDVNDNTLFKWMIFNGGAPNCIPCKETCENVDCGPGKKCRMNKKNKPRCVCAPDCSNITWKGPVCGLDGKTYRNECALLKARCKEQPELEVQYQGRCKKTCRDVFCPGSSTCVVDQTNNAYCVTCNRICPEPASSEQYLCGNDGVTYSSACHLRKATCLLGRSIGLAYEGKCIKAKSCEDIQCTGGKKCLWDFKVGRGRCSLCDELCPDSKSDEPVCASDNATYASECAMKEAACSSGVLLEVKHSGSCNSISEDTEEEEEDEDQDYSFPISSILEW
# [6] = biological target: Fibroblast growth factor 2 (Homo sapiens) (UniProt P09038); experiment: FGF2 binders on small-molecule microarrays, primary screen, biochemical, small-molecule microarray, 635/667 nm fluorescence (AID 1133); settings: small-molecule microarray binding, FGF2, fluorescence 635/667; higher = more signal
# Sequence of Fibroblast growth factor 2 (Homo sapiens) (P09038 whole entry, looked up): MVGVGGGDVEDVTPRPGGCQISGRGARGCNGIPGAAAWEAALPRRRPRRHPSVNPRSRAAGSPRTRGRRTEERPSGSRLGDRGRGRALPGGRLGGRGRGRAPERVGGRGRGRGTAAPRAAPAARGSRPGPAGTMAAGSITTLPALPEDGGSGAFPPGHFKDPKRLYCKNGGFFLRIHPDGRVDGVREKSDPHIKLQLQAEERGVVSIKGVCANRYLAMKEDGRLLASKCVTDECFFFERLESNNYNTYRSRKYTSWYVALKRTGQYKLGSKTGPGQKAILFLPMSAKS
# [7] = mitochondrial membrane potential change in A549 cells, profiling panel, cell-based, JC-1 fluorescence, basal, 24 h, 100 nL (AID 1138); settings: higher = more signal;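 also: A549 lung adenocarcinoma cells under basal conditions with no added stimulus; test concentration not given here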
# Lefty1 = Lefty1 binders on small-molecule microarrays, primary screen, biochemical, small-molecule microarray, 635/667 nm fluorescence (AID 1139); settings: small-molecule microarray binding, fluorescence 635/667; higher = more signal
# [8] = tested on: wheat germ agglutinin (Triticum aestivum), Alexa647-labelled; experiment: wheat germ agglutinin binders on compound microarrays, profiling panel, artefact control for SMM control-protein annotation, biochemical, small-molecule microarray, 635/667 nm fluorescence (AID 1140); settings: WGA-A647 binding, 635 nm fluorescence, higher = more signal;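 also: score merges 667 nm feature emission with signal to noise over triplicate slides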
# [9] = biological target: Luciferin 4-monooxygenase (Photinus pyralis) (UniProt P08659); experiment: firefly luciferase enzyme inhibitors, primary screen, biochemical, luminescence, purified enzyme, 2006 set (AID 1141); settings: SteadyGlo luminescence, 30 min, higher = more signal, called active from +8 up or from −8 down;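 also: cell-free assay with purified firefly luciferase at 100 ng per well in PBS; test concentration not given here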
# Sequence of Luciferin 4-monooxygenase (Photinus pyralis) (P08659 whole entry, looked up): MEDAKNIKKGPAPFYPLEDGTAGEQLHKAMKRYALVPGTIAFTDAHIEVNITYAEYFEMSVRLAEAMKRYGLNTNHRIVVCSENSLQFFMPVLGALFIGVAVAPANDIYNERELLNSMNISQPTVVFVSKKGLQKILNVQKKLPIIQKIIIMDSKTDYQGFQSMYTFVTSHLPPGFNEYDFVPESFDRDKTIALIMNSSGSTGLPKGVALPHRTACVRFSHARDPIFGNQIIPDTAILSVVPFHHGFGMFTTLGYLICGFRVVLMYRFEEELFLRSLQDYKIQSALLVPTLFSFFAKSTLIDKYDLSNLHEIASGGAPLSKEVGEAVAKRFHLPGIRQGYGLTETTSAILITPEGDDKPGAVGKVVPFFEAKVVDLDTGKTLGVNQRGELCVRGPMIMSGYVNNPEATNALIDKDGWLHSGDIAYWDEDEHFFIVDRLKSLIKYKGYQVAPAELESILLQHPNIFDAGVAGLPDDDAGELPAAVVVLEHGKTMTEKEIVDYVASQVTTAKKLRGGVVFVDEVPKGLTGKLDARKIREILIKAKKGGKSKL
# [10] = tested on: Wnt5a (protein binding on small-molecule microarray); experiment: Wnt5a binders on small-molecule microarray, primary screen, biophysical, 635/667 nm fluorescence (AID 1142); settings: 635 nm fluorescence, higher = more signal;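 also: fluorescence read at 667 nm with signal to noise per printed feature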
# [11] = cell viability in Huh7 cells, primary screen, cytotoxicity control for HCV replication inhibitor project, CellTiter-Glo luminescence, basal, 48 h (AID 1143); settings: Huh7 HCV replicon, higher = more signal, called active from +8 up or from −8 down;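 also: Huh7 hepatoma cells carrying a hepatitis C replication reporter with no stimulus; test concentration not given here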
# [12] = P. aeruginosa biofilm formation inhibitors, primary screen, PAO1 strain, BacTiter-Glo luminescence, LB-PBS (AID 1144); settings: 12 h, higher = more signal
# [13] = CREB reporter modulators without forskolin, primary screen, cell-based, PC12, CRE-LacZ reporter, unstimulated (AID 1145); settings: no forskolin, luminescence, 4.5 h, higher = more signal, called active from +8 up or from −8 down
# [14] = CREB reporter modulators under forskolin, primary screen, cell-based, PC12, CRE-LacZ reporter, forskolin-stimulated (AID 1146); settings: luminescence, 4.5 h, higher = more signal, called active from +8 up or from −8 down;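 also: PC12 cells with 6xCRE LacZ reporter stimulated by forskolin 10 µM; beta-galactosidase reporter signal reflecting CREB driven transcription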
# [15] = biological target: Streptavidin (Streptomyces avidinii) (UniProt P22629); experiment: streptavidin binders on small-molecule microarray, primary screen, artefact control for SMM compound annotation, biophysical, 635/667 nm fluorescence (AID 1147); settings: streptavidin binding, higher = more signal;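 also: signal reflects streptavidin binding to arrayed compounds as a control protein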
# Sequence of Streptavidin (Streptomyces avidinii) (P22629 whole entry, looked up): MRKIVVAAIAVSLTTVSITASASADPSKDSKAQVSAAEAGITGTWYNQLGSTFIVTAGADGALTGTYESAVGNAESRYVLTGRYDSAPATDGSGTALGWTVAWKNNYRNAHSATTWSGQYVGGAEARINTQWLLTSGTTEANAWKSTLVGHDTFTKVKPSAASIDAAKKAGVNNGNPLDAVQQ
# [16] = small-molecule binders of probe aInhba, primary screen, biochemical, small-molecule microarray, 635/667 nm fluorescence (AID 1148); settings: higher = more signal;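 also: score merges 667nm spot fluorescence with signal-to-noise for antibody binding to printed compounds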
# Torsin-1A (Homo sapiens) [17] = biological target: Torsin-1A (Homo sapiens) (UniProt O14656); experiment: torsin A binders from cell lysate, primary screen, small-molecule microarray, wild-type, 635/667 nm (AID 1149); settings: COS7 hTOR1A-WT lysate, 635 nm fluorescence, higher = more signal
# Sequence of Torsin-1A (Homo sapiens) (O14656 whole entry, looked up): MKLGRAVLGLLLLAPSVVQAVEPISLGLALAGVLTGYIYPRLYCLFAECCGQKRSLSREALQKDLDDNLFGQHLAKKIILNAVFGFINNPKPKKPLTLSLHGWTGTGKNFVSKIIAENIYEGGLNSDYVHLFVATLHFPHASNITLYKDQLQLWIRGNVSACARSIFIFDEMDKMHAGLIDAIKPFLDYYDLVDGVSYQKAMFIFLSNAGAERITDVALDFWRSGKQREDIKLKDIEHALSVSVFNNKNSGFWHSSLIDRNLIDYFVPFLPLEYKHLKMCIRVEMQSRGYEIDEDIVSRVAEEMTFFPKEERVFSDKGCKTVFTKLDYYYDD
# Torsin-1A (Homo sapiens) [18] = biological target: Torsin-1A (Homo sapiens) (UniProt O14656); experiment: small-molecule binders of mutant TOR1A in lysate, primary screen, cell lysate, small-molecule microarray, COS7 lysate, 635/667 nm fluorescence (AID 1150); settings: COS7 hTOR1A mutant lysate, 635 nm fluorescence, higher = more signal;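 also: score pools 667 nm emission and signal to noise measuring lysate protein binding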
# [19] = tested on: Sonic hedgehog protein (Shh); experiment: small-molecule binders of Shh protein, primary screen, biochemical, small-molecule microarray, 635/667 nm fluorescence (AID 1151); settings: small-molecule microarray binding, 635 nm fluorescence; higher = more signal;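 also: Shh protein binding to compounds spotted on small-molecule microarray slides; score combines spot fluorescence intensity with signal-to-noise across triplicate slides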
SMILES,composite z-score [1],composite z-score [2],composite z-score [3],composite z-score [4],composite z-score [5],composite z-score [6],z-score [7],composite z-score (Lefty1),composite z-score [8],z-score [9],composite z-score [10],z-score [11],z-score [12],z-score [13],z-score [14],composite z-score [15],composite z-score [16],composite z-score (Torsin-1A (Homo sapiens) [17]),composite z-score (Torsin-1A (Homo sapiens) [18]),composite z-score [19]
COC(=O)[C@@]1(Cc2ccccc2)[C@H]2c3cc(C(=O)N(C)C)n(Cc4ccc(Cl)c(C(F)(F)F)c4)c3C[C@H]2CN1C(=O)c1ccccc1,1.17,1.16,-0.104,0.93,1.22,0.33,0.32,1.33,0.674,1.52 (inactive),0.498,-3.79 (inactive),0.821 (inactive),0.583 (inactive),-0.244 (inactive),1.56,0.63,-0.172,0.0947,1.31
O=C(CS)NCCCCCCNC(=O)[C@H]1C[C@H]2C(=O)NCC(=O)N2[C@H]1c1cccc(OCCO)c1,1.64,0.245,0.128,0.65,1.35,1.56,-0.698,0.47,-0.152,0.057 (inactive),0.497,-2.15 (inactive),-0.525 (inactive),0.0084 (inactive),-0.963 (inactive),-0.127,-0.226,0.168,0.442,1.54
O=C1NC(=O)C2C1C=CC(C(O)c1ccc(F)cc1)N2Nc1ccc(Cl)cc1Cl (stereo not given),1.97,0.638,-0.0637,-0.566,-0.157,-0.459,-0.553,-0.334,-0.0287,-1.32 (inactive),-0.166,-1.79 (inactive),-0.762 (inactive),0.0535 (inactive),-0.207 (inactive),-0.346,-0.0645,-0.556,-0.348,-0.354
CC1C2C(CCCO)=CC(C3C(=O)N(C)C(=O)C23)N1Cc1cccc(OC(F)(F)F)c1 (stereo not given),0.503,1.2,0.849,0.971,0.301,0.303,-0.703,0.286,0.877,-1.02 (inactive),0.164,-0.293 (inactive),0.403 (inactive),-0.0142 (inactive),-0.733 (inactive),2.22,0.143,0.76,1.47,0.113
COc1ccc([Si](C)(C)[C@H]2[C@H](CC(=O)N3CCC[C@H]3CO)O[C@@]3(C(=O)N(C)c4ccccc43)[C@@H]2C)cc1,1.86,0.0098,-0.0086,0.509,1.53,0.798,-0.151,1.16,0.051,0.229 (inactive),-0.0653,0.191 (inactive),-0.0357 (inactive),1.2 (inactive),1.33 (inactive),-0.28,0.152,1.52,0.732,1.54
Cc1ccc(N2C(=O)c3ccccc3[C@@H](C(=O)NCCN3CCOCC3)[C@@H]2c2ccc(CO)cc2)nc1,-0.227,-0.818,-0.317,-2.27,0.37,-1.08,-0.0724,-0.702,-0.183,1.09 (inactive),-0.275,0.209 (inactive),-0.479 (inactive),0.145 (inactive),-0.479 (inactive),-1.42,0.0051,-2.75,-1.65,0.179
CC1CC/C=C\[C@H]2OC34C=CCN(C(C)C)C(=O)[C@H]3N(C(C)CO)C(=O)[C@@H]4C2C(=O)O1 (stereo not given in full),-0.112,-0.504,-0.205,-1.22,0.305,-0.455,0.501,0.572,0.748,-0.316 (inactive),-0.293,0.143 (inactive),-0.657 (inactive),-1.04 (inactive),-0.627 (inactive),-0.447,1.09,0.0269,-0.381,1.09
O=C(O)C1=CC[C@H]2C(=O)N(c3ccccc3)C(=O)[C@@H]12,0.39,1.2,0.424,0.272,0.845,-0.12,-1.27,0.0347,0.701,1.57 (inactive),0.144,0.704 (inactive),0.317 (inactive),0.173 (inactive),0.676 (inactive),1.22,0.0448,1,0.448,-0.323
COc1cc2c(cc1O)C(C)N(Cc1sc3ccccc3c1Cl)CC2 (stereo not given),-0.119,-1.14,-0.439,-2.68,-0.678,-1.11,0.218,-1.44,0.358,1.39 (inactive),-0.434,-0.693 (inactive),-0.432 (inactive),-0.258 (inactive),-0.487 (inactive),0.105,0.0021,-1.22,-1.28,-0.985
C=CCNC(=O)[C@H]1[C@@H]2C(=O)O[C@@H](c3ccccc3)[C@@H](c3ccccc3)N2[C@@H](c2ccc(O)cc2)[C@]12C(=O)N(C(=O)OCCOC)c1ccc(C#Cc3ccc(OC)cc3)cc12,0.91,1.13,0.319,0.658,0.751,0.817,-1.33,0.402,0.58,0.39 (inactive),0.334,-2.17 (inactive),0.649 (inactive),-0.195 (inactive),1.43 (inactive),0.21,0.153,0.0502,0.651,1.21
